# NALP1 inh = NALP1 inhibition | S. cerevisiae NALP1/ASC/caspase-1 growth, X-gal OD620, 72 h | inhibition, % at 10 µM | hit rate 0.61% among 280,000 | AID 2071; in the data active = inhibition mostly above about 24%, no sharp cut-off; inactive = mostly below about 32%
# PolyA inhibitor = inhibitors of polyadenylation in S. cerevisiae | S. cerevisiae SKY197-pL101 polyadenylation reporter, beta-gal luminescence; efflux-impaired pdr1/pdr3 knockout yeast; score 100 = 6 SD above DMSO | activity score, % at 12 µM | hit rate 0.02% among 300,000 | AID 1875;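 active = lowest replicate activity score at least 50, where 100 means six control SD above control mean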;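 note: yeast exposed to compound for 9 h at 30 °C; higher score means more reporter readthrough which indicates perturbed polyadenylation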
# SUMO Mot1 rescue = SUMOylation pathway inhibition by Mot1-301 growth rescue; S. cerevisiae Mot1-301 growth rescue, ATP luminescence, 38.5C; percent above DMSO median, 100 means doubled; growth rescue, % at 18.8 µM; hit rate 1% among 320,000; AID 2716;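 active = every valid replicate shows activation above 250% relative to neutral control wells; inactive = the rest, any valid replicate at or below 250%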;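 note: OY570 slx delta 5 strain wells were the positive control but not used for scaling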
# NLRP3 yeast inh = NALP3 inhibition in yeast | Yeast reconstituted NLRP3/ASC/caspase-1, beta-gal luminescence, 24 h | inhibition, % at 10 µM | hit rate 0.39% among 330,000;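 active = inhibition of 50% or more; inactive = inhibition below 50%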;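 note: plate controls were induced DMSO wells for no effect and uninduced yeast grown without galactose for full effect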
# Numbers without * were called inactive; i = inactive; · = no result given; + = active, no number. Shown are actives, neighbours in structure and some others; about 1.8% of the full set was active somewhere.
SMILES,NALP1 inh,PolyA inhibitor,SUMO Mot1 rescue,NLRP3 yeast inh
Cc1ccc(NC(=O)Cc2nnc(SCC(=O)Nc3ccc(N4CCOCC4)cc3)n2C)cc1,-9,3,8,10
O=C(NCc1ccc(F)cc1)c1cccs1,2,15,318*,21
COc1ccc(CN2CCN(c3ccccn3)CC2)cc1OCc1ccccc1,26,-9,-13,17
Cc1ccc(N=CNc2ccc(C)cc2C)c(C)c1,41*,-2,-1,10
CC(=O)Nc1ccc(/C=N/Nc2nncc3ccccc23)cc1,-10,7,-11,·
CSCC[C@H](N)C(=O)NC[C@H]1CC[C@H](C(=O)N[C@@H](Cc2ccccc2)C(=O)O)CC1,6,-15,-3,-3
Cc1cnc(NC(=O)c2cccs2)s1,34*,-28,-27,20
O=[N+]([O-])c1ccc(-c2ccn[nH]2)o1,67*,18,24,25
Cc1ccc(/C=N/Nc2ccnc3cc(Cl)ccc23)c(C)c1,60*,9,-10,13
COc1ccc(-c2cc(C(=O)N/N=C/c3sccc3C)c3ccccc3n2)c(OC)c1,41*,-3,3,15
c1ccc(-c2nc(-c3cccnc3)n[nH]2)cc1,27,20,1,6
CCCn1c(SC(C)C(=O)NCC2CCCO2)nc2cc(Cl)ccc2c1=O (stereo unspecified),·,-10,-19,28
CCCc1nn(C)c2c(=O)[nH]c(-c3cc(S(=O)(=O)N(CCO)CCO)ccc3OCC)nc12,30*,-7,3,0
O=C(CCc1nc(-c2ccccc2F)no1)Nc1ccc(Oc2ccccc2)cc1,41*,-2,7,19
Cc1cccc(NC(=S)N=Nc2c(O)n(C)c3ccc(S(=O)(=O)N4CCOCC4)cc23)c1,12,34,·,16
O=c1[nH]cnc(O)c1C(c1ccc2c(c1)OCO2)c1c(O)nc[nH]c1=O,28*,10,-14,16
O=C1CC(/C=C/c2ccc(Cl)cc2)=Nc2ccccc2N1,2,-33,568*,39
COc1cc(/C=N/Nc2nc(Nc3ccccc3)nc(-n3nc(C)cc3C)n2)cc(OC)c1OC,-19,7,i,-4
O=C1C2(CCC13COC(c1ccc(O)cc1)OC3)COC(c1ccc(O)cc1)OC2 (stereo unspecified),1,12,-11,2
O=C(N/N=C/c1cc(Cl)ccc1O)c1ccc(Br)cc1,46*,·,-4,·
Cc1ccc(S(=O)(=O)N(C(=O)c2ccncc2)c2ccc(OC(=O)c3ccncc3)c3ccccc23)cc1,48*,-26,-21,4
COc1ccc(CNC(=O)c2cccs2)cc1,14,18,334*,1
Cc1ccc2nc(SCC(=O)NCc3ccc(F)cc3)[nH]c2c1,5,4,-6,10
CC(C)(Cl)C1Cc2cc3ccc(=O)oc3cc2O1 (stereo unspecified),24*,-3,0,9
COc1ccc([N+](=O)[O-])cc1N(CC(=O)N1CCOCC1)S(C)(=O)=O,42*,7,-5,8
SMILES,NALP1 inh,PolyA inhibitor,SUMO Mot1 rescue,NLRP3 yeast inh
CCOC(=O)CNS(=O)(=O)Cc1ccccc1,·,·,-18,6
O=C(CSc1nnc2ccccn12)NNC(=O)c1ccccc1,15,16,6,11
CCOC(=O)C1Nc2c(cc(C(F)(F)F)cc2[N+](=O)[O-])C2c3ccccc3CC12 (stereo unspecified),·,-1,-22,21
Nc1ccc(C(=O)c2cccs2)cc1,48*,10,149,29
COc1ccc(C(=O)NCCc2cnc[nH]2)cc1OC,12,0,282*,3
Cc1cc(C)cc(N(C(=O)c2csnn2)C(C(=O)NC(C)(C)C)c2cccs2)c1 (stereo unspecified),8,8,29,20
CCOC(=O)C1CCN(C2CC(=O)N(c3cccc(Cl)c3)C2=O)CC1 (stereo unspecified),16,20,87,9
CC(C)(C)C(CCl)C(=O)NN=C(c1ccccc1)c1ccccc1 (stereo unspecified),·,·,-11,7
c1ccc(-n2cc(CNCCc3cscn3)c(-c3ccc4c(c3)OCO4)n2)cc1,32*,-20,101,19
O=C(N/N=C/c1ccccc1[N+](=O)[O-])C(=O)N1CCCC1,0,-8,355*,3
Cc1ccc(N=Nc2ccc(O)cc2)c(Br)c1,14,-8,-20,45
CCC(=O)Nc1ccc(N2CCCCC2)cc1,40*,6,-7,7
Cc1ccc(S(=O)(=O)Oc2ccc(/C=C(/NC(=O)c3ccccc3)C(=O)O)cc2)cc1,29,-11,700*,-12
CCCCCCCCCCCCCCCCn1cc[n+](CC(C)=O)c1,78*,·,·,·
NC(=O)c1cc2c(s1)-c1cc(Cl)ccc1SC2,·,-27,351*,16
COCCCn1[nH]c2c3c(ccc2c1=O)C(=O)c1ccccc1C3=O,20,-2,4,4
Cc1ccc(S(=O)(=O)Nc2nnc(C(C)(C)C)s2)cc1,-1,5,-22,8
CCOC(=O)c1c(-c2ccccc2)cn2ccccc12,25*,-22,-13,24
O=C(Nc1ncccc1O)c1ccc(Oc2ccccc2)cc1,43*,3,-15,33
O=C(CCN1C(=O)/C(=C/c2ccccc2)SC1=S)Nc1ccccn1,12,2,11,22
COc1ccc(-c2cc(C(=O)OCC(=O)NC3CC3)c3ccccc3n2)cc1OC,·,·,11,-1
NS(=O)(=O)c1ccc(-c2ccc(C=C3C(=O)c4ccccc4C3=O)o2)cc1,32,7,3,0
CCc1nnc(NS(=O)(=O)c2ccc(NC(=O)c3cc(Cl)ccc3Cl)cc2)s1,39*,-13,327,4
Cc1c(C(=O)Nc2nonc2-c2ccc(F)cc2)oc2ccc(F)cc12,-3,103*,-1,-40
CCN(CC)S(=O)(=O)c1cccc(NC(=O)Nc2cccc(C(F)(F)F)c2)c1,37*,15,-10,-14
SMILES,NALP1 inh,PolyA inhibitor,SUMO Mot1 rescue,NLRP3 yeast inh
Cn1cc([N+](=O)[O-])c(C(=O)Nc2ccc(-c3nc4ccccc4o3)cc2)n1,·,5,+,27
CCOC(=O)N1CCN(C(=O)CN2C(=O)COc3ccc(C(C)(C)C)cc32)CC1,26*,1,-13,9
CC(C)(C)C(=O)c1sc2nc(-c3cccs3)cc(C(F)(F)F)c2c1N,25,-39,9,17
CCOC(=O)c1ccc(NC(=O)c2nc(S(=O)(=O)Cc3ccccc3)ncc2Cl)cc1,10,-13,72,2
COc1cc(C(=O)COC(=O)CNC(=O)C2CCCCC2)cc(OC)c1OC,-3,-12,270*,1
C/C(=C\C=C(C#N)C#N)c1cc(C#N)c(N)o1,21,59*,·,10
O=C(COc1ccc(Cl)c(Cl)c1)NN1C(=O)C2C(C1=O)C1C=CC2C12CC2 (stereo unspecified),4,-5,2,1
